Where a chain is given by its changes, count along the chain named. Whole data set: some 16,000 sequences, median “ka relative to ugcaugu” near 0.0091, cut for the highest 2% near 0.032. What follows is part of a selection rich in the highest values, with near analogues and random picks from the rest.
T1: RBFOX1 RRM (Homo sapiens, UniProt Q9NWB1 109-208)
T1 sequence: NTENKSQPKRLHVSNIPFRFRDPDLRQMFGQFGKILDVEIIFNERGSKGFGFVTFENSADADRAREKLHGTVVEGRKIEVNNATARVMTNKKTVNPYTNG

B1: UACCAUC (DNA:RNA)
RNA: GGGAGACCGGAAUUCAGAUUGUCCUACCAUCUUAAAUCCCGUCGUAGCCACCA
DNA 1: CAATCTGAATTCCGGTCTCCC
DNA 2: TGGTGGCTACGACGGGATT
B2: CAGGAGG (DNA:RNA)
RNA: B1 RNA with U25C, C27G, C28G, U30G, C31G
DNA 1: CAATCTGAATTCCGGTCTCCC
DNA 2: TGGTGGCTACGACGGGATT
B3: GGAUGGG (DNA:RNA)
RNA: GGGAGACCGGAAUUCAGAUUGUCCGGAUGGGUUAAAUCCCGUCGUAGCCACCA
DNA 1: CAATCTGAATTCCGGTCTCCC
DNA 2: TGGTGGCTACGACGGGATT
B4: GCAUAGC (DNA:RNA)
RNA: B3 RNA with G26C, G29A, G31C
DNA 1: CAATCTGAATTCCGGTCTCCC
DNA 2: TGGTGGCTACGACGGGATT
B5: GCAUGGG (DNA:RNA)
RNA: B3 RNA with G26C
DNA 1: CAATCTGAATTCCGGTCTCCC
DNA 2: TGGTGGCTACGACGGGATT
B6: GUCAUGG (DNA:RNA)
RNA: B3 RNA with G26U, A27C, U28A, G29U
DNA 1: CAATCTGAATTCCGGTCTCCC
DNA 2: TGGTGGCTACGACGGGATT
B7: GGCAUGG (DNA:RNA)
RNA: B3 RNA with A27C, U28A, G29U
DNA 1: CAATCTGAATTCCGGTCTCCC
DNA 2: TGGTGGCTACGACGGGATT
B8: GCAUGGU (DNA:RNA)
RNA: B3 RNA with G26C, G31U
DNA 1: CAATCTGAATTCCGGTCTCCC
DNA 2: TGGTGGCTACGACGGGATT
B9: GGAUGGC (DNA:RNA)
RNA: B3 RNA with G31C
DNA 1: CAATCTGAATTCCGGTCTCCC
DNA 2: TGGTGGCTACGACGGGATT
B10: GCAUCGU (DNA:RNA)
RNA: B3 RNA with G26C, G29C, G31U
DNA 1: CAATCTGAATTCCGGTCTCCC
DNA 2: TGGTGGCTACGACGGGATT
B11: GGAAUGG (DNA:RNA)
RNA: B3 RNA with U28A, G29U
DNA 1: CAATCTGAATTCCGGTCTCCC
DNA 2: TGGTGGCTACGACGGGATT
B12: GUAUGGG (DNA:RNA)
RNA: B3 RNA with G26U
DNA 1: CAATCTGAATTCCGGTCTCCC
DNA 2: TGGTGGCTACGACGGGATT
B13: GCAUGGC (DNA:RNA)
RNA: B3 RNA with G26C, G31C
DNA 1: CAATCTGAATTCCGGTCTCCC
DNA 2: TGGTGGCTACGACGGGATT
B14: GUAUGGU (DNA:RNA)
RNA: B3 RNA with G26U, G31U
DNA 1: CAATCTGAATTCCGGTCTCCC
DNA 2: TGGTGGCTACGACGGGATT
B15: GUGUAAG (DNA:RNA)
RNA: B3 RNA with G26U, A27G, G29A, G30A
DNA 1: CAATCTGAATTCCGGTCTCCC
DNA 2: TGGTGGCTACGACGGGATT
B16: UAGUACG (DNA:RNA)
RNA: B1 RNA with C27G, C28U, U30C, C31G
DNA 1: CAATCTGAATTCCGGTCTCCC
DNA 2: TGGTGGCTACGACGGGATT
B17: CAGUGCA (DNA:RNA)
RNA: B3 RNA with G25C, G26A, A27G, G30C, G31A
DNA 1: CAATCTGAATTCCGGTCTCCC
DNA 2: TGGTGGCTACGACGGGATT
B18: GCCCCCA (DNA:RNA)
RNA: B1 RNA with U25G, A26C, A29C, U30C, C31A
DNA 1: CAATCTGAATTCCGGTCTCCC
DNA 2: TGGTGGCTACGACGGGATT
B19: UAGUAAA (DNA:RNA)
RNA: B1 RNA with C27G, C28U, U30A, C31A
DNA 1: CAATCTGAATTCCGGTCTCCC
DNA 2: TGGTGGCTACGACGGGATT
B20: GAUAUAC (DNA:RNA)
RNA: B1 RNA with U25G, C27U, C28A, A29U, U30A
DNA 1: CAATCTGAATTCCGGTCTCCC
DNA 2: TGGTGGCTACGACGGGATT

Molecular target: T1, RBFOX1 RRM
Experiment: EMSA; HiTS-Eq, 1 nM pool, 10 min; buffer printed only for the single-RNA assays: 10 mM Tris pH 7.5, 150 mM NaCl, 3.4 mM EDTA, 0.001% NP-40, 30 C
Settings: tags: His6 N-terminal (pET28a); label: 5' 32P
In short: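 These values rest on relative association constants, computed from read-count changes of each RNA species versus the control reaction and normalised to the cognate motif. Reads came from free RNA recovered by 8% native PAGE after purified RbFox RRM (wild type or mutant) at increasing concentrations was equilibrated for 10 min in 50 µL with 1 nM of a 5′-radiolabelled pool with 7 randomized nucleotides and DNA-annealed flanks.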

In order of rising binding signal:
1. B1  0.000341 KA relative to UGCAUGU
2. B18  0.00457 KA relative to UGCAUGU
3. B20  0.00528 KA relative to UGCAUGU
4. B19  0.00712 KA relative to UGCAUGU
5. B2  0.00882 KA relative to UGCAUGU
6. B12  0.00944 KA relative to UGCAUGU
7. B4  0.0095 KA relative to UGCAUGU
8. B14  0.0104 KA relative to UGCAUGU
9. B6  0.0107 KA relative to UGCAUGU
10. B15  0.0113 KA relative to UGCAUGU
11. B9  0.0116 KA relative to UGCAUGU
12. B16  0.0135 KA relative to UGCAUGU
13. B17  0.0149 KA relative to UGCAUGU
14. B10  0.0157 KA relative to UGCAUGU
15. B3  0.0169 KA relative to UGCAUGU
16. B11  0.0293 KA relative to UGCAUGU
17. B5  0.0735 KA relative to UGCAUGU
18. B7  0.104 KA relative to UGCAUGU
19. B13  0.43 KA relative to UGCAUGU
20. B8  0.558 KA relative to UGCAUGU
